# KCNQ2 enhance = potentiators of rat KCNQ2 potassium channel; O88943; CHO-K1 KCNQ2, FluxOR thallium flux fluorescence; hits give high values; B-score at 10 µM; 0.54% of 310,000 active;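 active = fluorescence ratio B-score at least 3 SD of library B-scores, with initial fluorescence B-score within 3 of them, cut at about 5.3 in these data; same plate scores as AID 2156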;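 note: B-score of peak minus minimum over baseline fluorescence ratio after K+ and Tl+ stimulus; positive B-score means potentiation of KCNQ2 with more thallium influx and brighter signal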
# KCNQ2 inh = KCNQ2 (rat) channel inhibition; O88943; CHO-K1 KCNQ2, FluxOR thallium flux, 20 min; hits give low values; B-score at 10 µM; 1.1% of 310,000 active;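 active = fluorescence ratio B-score at most minus 3 library SDs, with starting brightness B-score within 2 library SDs, cut at about -5.5 in these data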
# Kir21 conf inh = confirmation of mouse Kir2.1 potassium channel inhibitors; shares compounds with KCNQ2 enhance; Kir2.1-expressing cells, FluxOR thallium flux fluorescence; hits give low values; Tl flux remaining, % of negative control (hits give low values), % at 10 µM; 41% of 2,300 active;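 active = Primary-screen hit whose thallium flux fell at least 3 control SD below untreated wells in both duplicates, with normal baseline fluorescence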;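 note: 0% = blank wells without stimulus and 100% = stimulated no-compound controls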
# Target sequence (P35561 whole entry, looked up): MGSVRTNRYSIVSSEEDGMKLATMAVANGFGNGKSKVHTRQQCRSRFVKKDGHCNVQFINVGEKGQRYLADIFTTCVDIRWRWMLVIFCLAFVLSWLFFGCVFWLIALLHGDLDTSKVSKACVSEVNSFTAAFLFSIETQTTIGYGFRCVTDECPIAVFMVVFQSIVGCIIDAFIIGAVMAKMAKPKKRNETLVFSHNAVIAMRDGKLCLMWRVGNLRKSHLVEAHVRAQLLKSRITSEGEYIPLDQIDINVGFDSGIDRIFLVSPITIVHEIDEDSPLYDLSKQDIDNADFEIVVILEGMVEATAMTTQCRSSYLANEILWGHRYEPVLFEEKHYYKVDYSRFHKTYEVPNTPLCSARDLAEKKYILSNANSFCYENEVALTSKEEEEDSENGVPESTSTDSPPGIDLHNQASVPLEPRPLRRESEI
# HEK293 Tl flux = alters thallium flux in parental HEK293 cells, Kir2.1 counter-screen. shares compounds with KCNQ2 enhance. FluxOR thallium flux fluorescence; 0% = unstimulated blank wells. FluxOR signal as % of negative control (100 = no effect), % at 10 µM. 19% of 2,300 active. AID 2105;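 active = dye signal at least 3 control SD above or below untreated wells in both duplicates, raw fluorescence within 3, either direction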;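 note: percent is based on the flux ratio of peak minus minimum fluorescence over baseline F0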
# CHO-K1 Tl ctr = parental CHO-K1 activity in KCNQ2 potentiator counter-screen. shares compounds with KCNQ2 enhance. parental CHO-K1 cells, FluxOR thallium flux fluorescence; zero = vehicle mean+3SD, 100% = vehicle-minus-blank window. activity increase over 3SD of controls, % at 10 µM. 43% of 1,200 active. AID 2282;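 active = signal rise of at least 3 SD above the untreated control mean, in both duplicate wells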;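 note: counter screen of KCNQ2 potentiator hits so any rise reflects channel-independent effects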
# KCNQ1 pot spec = selectivity of KCNQ2 potentiators: effect on human KCNQ1 | shares compounds with KCNQ2 enhance | CHO KCNQ1 stable, FluxOR thallium flux fluorescence; beyond 3SD, as % of vehicle-control signal | 28% of 1,200 active | activation over 3SD threshold, % at 10 µM;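 active = fluorescence ratio rise of at least 3 SD of vehicle wells above their mean, in both replicate wells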;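 note: 0% = vehicle mean plus 3 SD and 100% = vehicle minus unstimulated blank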
# KCNQ2 pot confirm = rat KCNQ2 channel potentiator confirmation; 68% of 1,200 active; potentiation, less the hit threshold, % at 10 µM; shares compounds with KCNQ2 enhance; AID 2287; CHO-KCNQ2 cells, FluxOR thallium flux fluorescence;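 active = fluorescence ratio rising 3 SD or more over the vehicle control mean in both replicates, plus primary screen hit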;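 note: peak minus minimum thallium fluorescence divided by baseline after K/Tl stimulus; 0% = vehicle mean plus 3 SD and 100% = vehicle minus unstimulated blank difference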
# Kir21 spec = selectivity of KCNQ2 potentiators: effect on mouse Kir2.1 | activity over 3SD threshold, % at 10 µM | shares compounds with KCNQ2 enhance | 2% of 1,200 active | HEK293 Kir2.1, FluxOR thallium flux fluorescence;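 active = fluorescence ratio rise of at least 3 SD above the vehicle-control mean, seen in both replicates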;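 note: 0% = vehicle mean plus 3 SD and 100% = vehicle minus no-stimulus blank window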
# KCNQ2 W236L pot = potentiates the retigabine-insensitive rat KCNQ2 W236L mutant channel; current increase over 3SD of negative controls (%), hits give high values, % at 25 µM; AID 2558; CHO KCNQ2-W236L, automated patch clamp current; 10% of 940 active; shares compounds with KCNQ2 enhance;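 active = current increase at least 3 SD of the untreated controls above them in both duplicate recordings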
# Numbers without * were called inactive; i = inactive; . = no result given. The list is not random: actives were taken first. Their share in the collection is about 1.6%.
SMILES,KCNQ2 enhance,KCNQ2 inh,Kir21 conf inh,HEK293 Tl flux,others
O=C(c1cccc(C(F)(F)F)c1)N1C[C@H]2C[C@@H](C1)c1cccc(=O)n1C2,.,i,.,.,
COc1ccc(CNCCc2ccc3c(c2)OCO3)cc1Br,.,i,16%*,i,
CN(CCc1ccccc1)Cc1c[nH]c2ccccc12,.,i,.,.,
c1ccc(CNCCc2c[nH]c3ccccc23)cc1,.,i,.,.,
Clc1ccccc1CN1CCN(c2cccc3[nH]ccc23)CC1,.,i,.,.,
CCn1nc(/C=C/c2ccccc2)nc2c(=O)n(C)c(=O)nc1-2,7.9*,i,i,i,CHO-K1 Tl ctr=5.3*;KCNQ1 pot spec=-4;KCNQ2 pot confirm=3.5*;Kir21 spec=-22;KCNQ2 W236L pot=i
Cc1cc([N+](=O)[O-])c(Cl)cc1NC(=O)C(C)C,0.97,i,.,.,
CCOc1ccc(NC2=NCCCS2)cc1,1.4,i,.,.,
O=c1[nH]sc2cc(F)ccc12,6.9*,i,.,.,CHO-K1 Tl ctr=-7;KCNQ1 pot spec=-16;KCNQ2 pot confirm=0.2*;Kir21 spec=-56;KCNQ2 W236L pot=56%*
CC1CCC(NC(=O)CNC(=S)N2CC3CC(C2)c2cccc(=O)n2C3)CC1 (configuration not stated),.,i,.,.,
COc1cccc(CNCCc2c[nH]c3ccccc23)c1,2.5,i,.,.,
CC(NCc1ccc(Cl)cc1Cl)C(O)c1ccccc1 (configuration not stated),.,i,16%*,i,
CC(=O)c1cc(C(C)=O)c(C)[n+](C)c1C,0.59,i,.,.,
CCCC[n+]1cc(=N)o[n-]1,.,i,.,.,
Cc1ccccc1-[n+]1c(-c2ccccc2)cc(-c2ccccc2)cc1-c1ccccc1,-8.3,-8.3*,16%*,57%*,
CCC(=O)c1cn(Cc2ccccc2)c2ccccc12,2.1,i,.,.,
COc1cc(C)c(CNCCc2c[nH]c3ccccc23)cc1C,.,i,40%*,i,
O=C1NC(=O)C(=Cc2ccc(OCC(=O)N3CCOCC3)cc2)C(=O)N1,.,i,.,.,
O=c1[nH]c(=O)n(-c2ccc(Cl)cc2)c(O)c1C=NCCN1CCCCC1,0.11,i,.,.,
CC(NCc1ccc(Cl)c(Cl)c1)C(O)c1ccccc1 (configuration not stated),.,i,.,.,
CCOC(=O)C1(CCc2ccccc2)CCN(CC(O)CO)CC1 (configuration not stated),.,i,.,.,
CN1CCN(Cc2cc3c(cc2[N+](=O)[O-])OCO3)CC1,0.06,i,.,.,
Cc1ccc(-c2cc(-c3ccccc3)cc(-c3ccccc3)[n+]2-c2ccccc2C(=O)O)cc1,.,i,.,.,
COc1ccccc1N1CCN(C2CCCN(C(=O)COc3ccccc3Cl)C2)CC1 (configuration not stated),.,i,.,.,
CC(=O)OC(C)(C)/C=C/C(=O)C(C)(O)C1[C@H](O)C[C@@]2(C)C3CC=C4C(CC[C@@H](O)C4(C)C)[C@]3(CO)C(=O)C[C@]12C (some centres not stated),7.1*,i,i,i,CHO-K1 Tl ctr=-10;KCNQ1 pot spec=-22;KCNQ2 pot confirm=9.0*;Kir21 spec=-38;KCNQ2 W236L pot=i
SMILES,KCNQ2 enhance,KCNQ2 inh,Kir21 conf inh,HEK293 Tl flux,others
CCOc1ccc(Cl)cc1CNCCc1ccccc1F,.,i,38%*,i,
Cc1cccc(CN2CCN(c3ccc(Cl)cc3)CC2)c1,.,i,.,.,
COc1ccc(OC)c(NC(=O)N2C[C@H]3C[C@@H](C2)c2cccc(=O)n2C3)c1,0.46,i,.,.,
COc1cc(CN2CCCC(C(=O)c3sccc3C)C2)cc(OC)c1O (configuration not stated),0.28,i,.,.,
Cc1[nH]c2ccc(OC(F)(F)F)cc2c1CCNCc1ccc(Cl)cc1,-7.7,-7.7*,16%*,i,
CCOc1cc2c(cc1OCC)-n1cccc1C(c1ccc(OC(F)F)cc1)NC2 (configuration not stated),.,i,.,.,
CCCCCSc1cc(OC)c(CCNC)cc1OC,1.4,i,43%*,i,
[O-]c1ccccc1-[n+]1c(-c2ccccc2)cc(-c2ccccc2)cc1-c1ccccc1,.,i,25%*,i,
CC/C(=C\C=C\[C@@H]1C=C[C@@H]2CCC[C@H]2[C@@H]1C(=O)c1ccc[nH]1)[C@@H]1O[C@@H]([C@@H](C)C(=O)O)CC[C@@H]1C,28*,i,.,.,CHO-K1 Tl ctr=-14;KCNQ1 pot spec=-19;KCNQ2 pot confirm=74*;Kir21 spec=-48;KCNQ2 W236L pot=i
O=[N+]([O-])c1ccccc1-c1cc(-c2ccccc2)cc(-c2ccccc2)[n+]1Cc1ccccc1Cl,-7.4,-7.4*,22%*,i,
COc1ccc(CN2CCCC(C(=O)c3sccc3C)C2)cc1O (configuration not stated),0.95,i,56%*,i,
CN[C@@H]1C[C@@H](c2ccc(Cl)c(Cl)c2)c2ccccc21,.,i,28%*,i,
COc1ccc(-c2nn(CCC#N)cc2C(=O)Nc2ccc(C(C)=O)cc2)cc1[N+](=O)[O-],0.89,i,.,.,
C[C@H](NC(=O)N1C[C@H]2C[C@@H](C1)c1cccc(=O)n1C2)C(=O)Nc1ccc(F)c(F)c1,1,i,.,.,
Cc1ccsc1C(=O)C1CCCN(Cc2cnc(N3CCCC3)s2)C1 (configuration not stated),.,i,.,.,
COc1ccc2ccccc2c1CNCCc1ccccc1,.,i,38%*,i,
Cc1cccc(NC(=O)N2C[C@H]3C[C@@H](C2)c2cccc(=O)n2C3)c1,.,i,.,.,
CCCOC(=O)c1ccc(-[n+]2c(-c3ccccc3)cc(-c3ccccc3)cc2-c2ccccc2)cc1,-6.9,-6.9*,36%*,i,
N#CC(C#N)=NNc1ccc(-n2ccc(C(F)(F)F)n2)cc1,4.8,i,60%*,73%*,
COc1ccc2[nH]c(C)c(CCNCc3cc(OC)c(OC)c(OC)c3)c2c1,.,i,.,.,
O=c1cccc2n1CC1CC2CN(Cc2c(F)cccc2Cl)C1 (configuration not stated),0.97,i,.,.,
O=P(Oc1ccccc1)(Oc1ccccc1)c1ccccc1,.,i,60%*,i,
CCOc1ccccc1CN1C2CCC1CC(c1ccc(C)cc1)C2 (configuration not stated),.,i,.,.,
